# CHRM1 antagonist = human M1 muscarinic receptor antagonists, primary screen, CHO-K1 cells, Fluo-8 calcium fluorescence, 1536-well. CHO-K1 hM1, ACh EC80 antagonist. inhibition, % at 3 µM. actives 1.3% (n = 360,000);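 active = percent inhibition above its own plate's cutoff, namely the mean of that plate's compound wells plus 3 SD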;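 also: peak over basal fluorescence ratio during 140 s after agonist addition; 0% = ACh EC80 plus DMSO and 100% = DMSO alone without agonist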
# Target sequence (P11229 whole entry, looked up): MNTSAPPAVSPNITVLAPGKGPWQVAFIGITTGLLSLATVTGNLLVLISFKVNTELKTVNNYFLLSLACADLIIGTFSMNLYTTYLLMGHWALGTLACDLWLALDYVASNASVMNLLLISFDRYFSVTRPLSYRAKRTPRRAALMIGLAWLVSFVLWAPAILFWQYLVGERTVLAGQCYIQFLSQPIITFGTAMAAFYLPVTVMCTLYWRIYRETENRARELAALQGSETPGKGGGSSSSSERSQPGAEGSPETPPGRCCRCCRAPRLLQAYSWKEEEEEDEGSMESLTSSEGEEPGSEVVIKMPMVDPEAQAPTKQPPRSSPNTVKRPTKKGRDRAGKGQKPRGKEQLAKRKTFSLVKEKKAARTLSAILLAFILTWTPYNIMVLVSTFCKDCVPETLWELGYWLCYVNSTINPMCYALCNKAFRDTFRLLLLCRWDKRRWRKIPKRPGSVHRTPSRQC
# CHO-K1 Ca antag = counter-screen for M1 antagonists: effect in parental CHO-K1 cells; ATP-induced calcium, Fluo-8 fluorescence; inhibition, % at 3 µM; actives 0.6% (n = 360,000); AID 602250;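 active = inhibition above a per-plate cutoff, the plate's mean sample inhibition plus 3 SD, cut at about 24% in these data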;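 also: 0% = DMSO plus EC80 ATP and 100% = DMSO alone without ATP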
# CHRM1 PAM = human M1 muscarinic receptor positive allosteric modulators, primary screen, CHO-K1 cells, Fluo-8 calcium fluorescence, 1536-well. CHO-K1 hM1, ACh EC20; 0% = ACh EC20, 100% = maximal ACh. activation, % at 3 µM. actives 0.088% (n = 360,000); in the data active = activation above about 19%, passing the limit was not always enough
# M1 ag = human M1 muscarinic receptor agonists, primary screen, Fluo-8 calcium fluorescence, CHO-K1 cells, HTS | Muscarinic acetylcholine receptor M1 (Homo sapiens), P11229 | CHO-K1 hM1, agonist mode; 0% DMSO, 100% acetylcholine EC100 | activation, % at 3 µM | actives 0.33% (n = 360,000) | AID 588814, 2011;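 active = activation above the run's mean compound activation plus 3 SD, cut at about 16% in these data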;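 also: peak over basal fluorescence ratio within a 140 s kinetic read after compound addition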
# M1 PAM parental = nonselective calcium activators in parental CHO-K1 cells, primary screen, counter-screen for M1 PAM project, cell-based, Fluo-8 calcium fluorescence, full deck, 1536-well; ATP EC20; 0% at ATP EC20, 100% at ATP max; activation, % at 3 µM; actives 0.02% (n = 360,000); AID 602247, 2012;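 active = activation above the run cutoff, the mean activation of all test compounds plus 3 SD, cut at about 40% in these data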;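 also: peak over basal fluorescence ratio in a 140 s read after ATP addition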
# CHO-K1 Ca ag = counter-screen for M1 agonists: effect in parental CHO-K1 cells; Fluo-8 calcium fluorescence; scaled to maximal ATP response, vehicle zero; activation, % at 3 µM; actives 0.48% (n = 360,000); AID 602248, 2012; in the data active = activation above about 15%;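 also: untransfected CHO-K1 host cells lacking M1 receptor as counterscreen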
# * hit, by the source's call; x = not tested or not shown; + = active, no number. Sampled rows, rich in hits. Any-hit rate of the full collection: about 2.3%.
SMILES,CHRM1 antagonist,CHO-K1 Ca antag,CHRM1 PAM,M1 ag,M1 PAM parental,CHO-K1 Ca ag
O=C(Nc1ccc(Cl)c(Cl)c1)Nc1nccs1,27,34*,-11,8,-24,11
Cc1nc2ccccc2c2oc(C(=O)Nc3ccc4c(c3)OCCO4)cc12,-5,2,5,-2,7,0
CC(CCc1ccc(O)cc1)NCc1ccc(Br)cc1 (stereo not given),32*,-11,-24,-8,11,4
CN1CCN(C(=O)c2ccccc2NC(=O)c2cccs2)CC1,+,6,-15,-2,-4,0
CCCOc1ccc(N2C(=O)CC(N3CCN(c4ccc([N+](=O)[O-])cc4)CC3)C2=O)cc1 (stereo not given),-6,2,1,-2,12,25*
Cc1ccc(C(=O)Nc2cccc(C(F)(F)F)c2)cc1NC(=O)c1csc(-c2ccncc2)n1,5,4,-6,-2,-10,0
CCn1c(=O)n(CC(=O)NCC2CCCO2)c(=O)c2c3c(sc21)COC(C)(C)C3 (stereo not given),2,-4,0,-4,-7,4
Fc1ccc(NC(=S)N2CCCN(c3ccc(C(F)(F)F)cn3)CC2)c(F)c1,34*,24*,-14,3,-14,12
Cc1ccc(/C=N/NC(=O)c2ccccc2OCc2ccc(F)cc2)o1,-15,-19,17,-3,43*,6
CN(CC1CCCN(CCc2ccccc2F)C1)C(=O)c1cc2ccccc2o1 (stereo not given),96*,-1,-31,-9,11,2
Cc1cc2c(c(=O)n1CC1CCCO1)C(c1ccc3c(c1)OCO3)C(C#N)=C(N)O2 (stereo not given),-8,-9,9,-1,20,0
CCOC(=O)C1CCCN(Cc2cn[nH]c2-c2ccc(F)cc2F)C1 (stereo not given),-1,4,4,8,8,18*
O=C(CCCCCn1c(=S)[nH]c2cc3c(cc2c1=O)OCO3)N1CCN(Cc2ccccc2)CC1,19,5,-7,-5,-4,2
CN(Cc1ccccc1)S(=O)(=O)c1ccc(N2CCCC2=O)cc1,4,23,-1,1,1,16*
COc1ccc(C(=O)C(=O)c2ccc(OCCO)cc2)cc1,-20,-15,30*,2,7,1
CCOc1cc(Br)cc(/C=N/NC(=O)c2cccnc2)c1O,-21,-13,9,5,22,2
CC[N+](C)(C)c1cccc(O)c1,-26,-7,-1,16*,9,1
O=[N+]([O-])c1cc(-c2ccn[nH]2)ccc1Cl,-7,-6,10,-9,21,2
Cn1c(=O)c(-c2cccc(Cl)c2)c(O)c2ccccc21,-12,3,10,-1,-2,1
COc1ccc(NC(C)=O)cc1S(=O)(=O)N1CCN(Cc2cccs2)CC1,-10,-11,24*,6,11,1
COC(=O)c1sc2nc(CSc3nc4ccc(C)cc4[nH]3)[nH]c(=O)c2c1C,11,5,-6,-3,-5,0
N#CC1=C(N)Oc2cc(N)ccc2C1c1cccc(F)c1 (stereo not given),-9,-13,8,-4,22,2
COc1ccc(NC(=O)CCN2CCN(S(=O)(=O)c3cc(Cl)ccc3Cl)CC2)cc1,-8,-44,0,9,58*,10
CC1CCCN(CCCN2C(=O)C3C(C(=O)Nc4cccc(Cl)c4)C4C=CC3(O4)C2C(=O)NC2CCCCC2)C1 (stereo not given),-8,0,11,-8,-11,0

# Source: PubChem (The Scripps Research Institute Molecular Screening Center)
